Among all 220,000 compounds or so, about 910 (0.41%) were called active. The sample holds actives, similar compounds and a random draw of the others, so the mix is not that of the screen.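 The calls were made as follows: active = primary inhibition above the hit cutoff, then over 50% inhibition at one or more dose response concentrations (cut at about 23% in these data, passing the limit was not always enough); inconclusive = conflicting primary data, or primary hits not chosen for dose response; inactive = low primary inhibition, or under 50% at every dose.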 Entries with a potency or affinity are not part of this list.
molecular target: Aminopeptidase N (Plasmodium falciparum (isolate 3D7)) (UniProt O96935); assay: malaria alanyl aminopeptidase activity blockers – biochemical, fluorogenic H-Leu-NHMec substrate, 1536-well (AID 1445); conditions: recombinant M1AAP, H-Leu-NHMec fluorogenic kinetic assay; at 30 µM, active compounds read high unless noted;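 also: plate controls were DMSO full reaction for no effect and no enzyme background for full effect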
Sequence (O96935 whole entry, looked up): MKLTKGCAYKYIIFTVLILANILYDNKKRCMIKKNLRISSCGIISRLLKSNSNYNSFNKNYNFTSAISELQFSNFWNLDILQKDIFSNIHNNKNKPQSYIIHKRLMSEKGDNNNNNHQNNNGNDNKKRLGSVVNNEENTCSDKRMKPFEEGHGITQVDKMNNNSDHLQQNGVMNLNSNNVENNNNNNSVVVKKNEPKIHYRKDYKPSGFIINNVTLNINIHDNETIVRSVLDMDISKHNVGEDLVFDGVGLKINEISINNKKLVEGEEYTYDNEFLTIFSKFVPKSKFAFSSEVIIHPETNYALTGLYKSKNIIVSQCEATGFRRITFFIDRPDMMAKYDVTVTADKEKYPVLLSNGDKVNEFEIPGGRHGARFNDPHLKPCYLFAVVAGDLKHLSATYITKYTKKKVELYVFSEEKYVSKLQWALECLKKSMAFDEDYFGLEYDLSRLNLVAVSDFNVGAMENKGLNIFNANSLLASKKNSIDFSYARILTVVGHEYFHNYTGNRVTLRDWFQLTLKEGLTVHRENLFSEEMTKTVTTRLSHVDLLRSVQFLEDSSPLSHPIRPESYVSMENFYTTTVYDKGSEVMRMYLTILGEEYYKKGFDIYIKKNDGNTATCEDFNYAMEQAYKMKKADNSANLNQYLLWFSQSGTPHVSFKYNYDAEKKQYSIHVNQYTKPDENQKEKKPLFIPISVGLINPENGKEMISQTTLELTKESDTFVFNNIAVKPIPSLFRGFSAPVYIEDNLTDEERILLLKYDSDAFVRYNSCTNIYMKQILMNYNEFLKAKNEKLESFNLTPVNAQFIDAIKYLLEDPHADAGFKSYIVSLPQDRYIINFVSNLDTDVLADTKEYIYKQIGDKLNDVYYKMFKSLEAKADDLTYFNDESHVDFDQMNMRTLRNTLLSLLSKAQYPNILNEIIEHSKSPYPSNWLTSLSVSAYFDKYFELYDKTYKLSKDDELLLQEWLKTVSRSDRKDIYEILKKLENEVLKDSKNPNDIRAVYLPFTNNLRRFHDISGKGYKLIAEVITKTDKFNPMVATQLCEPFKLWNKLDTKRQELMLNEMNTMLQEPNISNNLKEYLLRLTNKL

inhibition, inactive:
COc1cccc(CNC(=O)C2CCN(S(=O)(=O)c3cccs3)CC2)c1 10.2%, CN(CCNC(=O)CCCOc1cc(=O)n(C)c2ccccc12)Cc1ccccc1 2.96%, CCc1cc2c(=O)c(-c3nc4ccccc4n3C)c(C)oc2c(CN(CC)CC)c1O 6.03%, Cc1ccc(S(=O)(=O)N(Cc2cc3cc4c(cc3[nH]c2=O)OCCO4)CC2CCCO2)cc1 (stereo unspecified) 8.8%, Cc1cccc(-n2ccnc2SCC(=O)Nc2ccc3c(c2)OCCO3)c1 3.89%, CCCCc1cc(=O)oc2cc(O)ccc12 31.7%, N#Cc1cc(C(=O)c2cc(F)ccc2O)cn(Cc2ccccc2)c1=O 7.68%, CC1CCN(CCc2nc3cc(NS(=O)(=O)c4ccc(F)cc4)ccc3n2C)CC1 -3.38%, CCC(C)(C(=O)NC1CCCCC1)N(CC1CCCO1)C(=O)CNC(=O)c1ccccc1 (stereo unspecified) 4.25%, CCC(=O)Nc1nc(C)c(-c2csc(Nc3ccc(S(=O)(=O)Nc4cc(C)on4)cc3)n2)s1 6.43%, Cc1ccc(C(=O)c2coc3ccc(O)c(Cl)c23)cc1 2.57%, CCCc1cc(=O)[nH]c(Nc2cc(OC)ccc2OC)n1 -0.31%, Cn1c(SCC(=O)N2CCOCC2)nnc1-c1cccc(NC(=O)c2ccccc2)c1 16.6%, O=C(C(=O)N1CCN(c2cccc(Cl)c2)CC1)c1c[nH]c2ccccc12 2.96%, O=C(NN=C1CCCCCC1)NC1CCCCC1 -3.52%, C=CCn1c(SCc2c(C(=O)OC)sc(N)c2C(=O)OC)nnc1-c1ccc(Br)cc1 6.79%, Cc1ccccc1NC(=O)CN1C(=O)C2C3CC(C(Br)C3Br)C2C1=O (stereo unspecified) 5.98%, CC(C)(C)NC(=O)NC(=O)CN1CCN(c2cccc(Cl)c2)CC1 -0.55%, CC(=O)Nc1nc(C(=O)O)cs1 -0.08%, Cc1ccc2nc(-c3ccc(SCC(=O)N4CCc5ccccc54)nc3)[nH]c2c1 4.65%, Cc1c(N2C(=O)/C(=C\c3ccccc3O)SC2=S)c(=O)n(-c2ccccc2)n1C 13%, COc1ccc(N2CSC3=C(C#N)C(c4cccs4)CC(=O)N3C2)cc1 (stereo unspecified) 31.7%, Oc1c(Cl)cc(Cl)cc1C=Nc1ccc(Br)cc1 12.1%, Cn1ncc2cc(NC(N)=S)ccc21 5.67%, O=[N+]([O-])c1cccc(-c2ccc(/C=N/NC(=S)Nc3ccccc3)o2)c1 2.03%, C=CCNC(=S)/N=c1/scc(C)n1C 6.8%, c1ccc(NC2=Nc3cccc4cccc2c34)cc1 1.68%, CC(C)(C)c1ccc(SCCc2ccccn2)cc1 0.53%, O=[N+]([O-])c1cccc(NC2=NCCC2)c1 3.59%, O=C(Nc1ccc2snnc2c1)N1CCSCC1 6.62%, CC1=CSC2=NC(=O)/C(=C/c3cccc(OC(=O)c4ccco4)c3)C(=N)N12 8.4%, O=C(N/N=C/c1ccco1)c1cccc(N2CCCC2=O)c1 2.43%, O=C1CC(c2cccs2)c2ccc3ccccc3c2N1 (stereo unspecified) 0.72%, COc1ccc(OC)c(C(=O)c2c(C)oc3cc([N+](=O)[O-])c(O)c([N+](=O)[O-])c23)c1 7.96%, C/C(=N/NC(=O)c1sc(NS(=O)(=O)c2ccccc2)nc1C)c1ccccc1 18.9%, CCOC(=O)N1CCN(C(=O)CN2C(=O)COc3ccc(C(C)(C)C)cc32)CC1 2.47%, CC(/C=C1\SC(=S)N(NC(=O)c2ccc(C)cc2)C1=O)=C\c1ccccc1 5.4%, CCCS(=O)(=O)N1CCN(C(=O)c2ccco2)CC1 12.4%, CCOC(=O)Cc1cc(=O)n2[nH]c(C(C)(C)C)cc2n1 4.13%, CCN(CC)C(=O)c1ccc(-c2cccs2)s1 2.09%, CCOCCCn1c(=S)[nH]c2cc(C(=O)NCCCN(CC)CC)ccc2c1=O 12.3%, CCc1nnc(NS(=O)(=O)c2ccc(NC(=S)NC(=O)c3ccncc3)cc2)s1 4.45%, CCCn1c(SCC(=O)Nc2cccc(S(=O)(=O)N(C)C)c2)nc2ccccc2c1=O 6.03%, Cc1ccc(/C=N/NC(=O)C(c2ccncc2)N2CCOCC2)cc1 (stereo unspecified) 2.18%, Cc1sc2ncn(CC(=O)N3CCOCC3)c(=O)c2c1-c1ccccc1 22.3%, CC1CCCCN1C(=O)c1cc2nc(-c3ccccc3)cc(-c3ccccc3)n2n1 (stereo unspecified) 2.04%, O=S(=O)(Nc1nc2ccccc2[nH]1)c1ccccc1 1.84%, Cc1ccc(C)c(NC(=O)c2ccc3c(c2)N(Cc2ccc(F)cc2)C(=O)CS3=O)c1 (stereo unspecified) -7.55%, O=S(=O)(Nc1nc2ccc(S(=O)(=O)N3CCCCC3)cc2s1)c1ccccc1 23.2%, O=C(c1ccc(-c2ccccc2)cc1)C1CCCN(C(=O)Cn2cncn2)C1 (stereo unspecified) 8.56%, Nc1ccc2nc(-c3ccccc3)sc2c1 33.2%, CN(CC(=O)Nc1ccc(F)cc1)C(=O)COc1ccc(C(=O)c2ccccc2)cc1 2.01%, COc1ccc(C(=O)/C(=C\c2sccc2C)c2nc3ccccc3o2)cc1 2.1%, CCOC(=O)C1(CCOc2ccccc2)CCN(Cc2cccc3nonc23)CC1 11.9%, COc1cc(/C=C/c2nc(-c3ccccc3O)n[nH]2)cc(OC)c1OC 1.7%, CCCC(=O)c1cn(CC(=O)OC)c2ccccc12 1.35%, CCCCn1nnnc1NCc1cccnc1 4.66%, O=C(CSc1nnc(SCc2ccc(Cl)cc2)s1)N/N=C/c1ccccc1C(=O)O 2.73%, CCOC(=O)N1CCN(C(=O)COc2cc(=O)n(CC)c3ccccc23)CC1 3.47%, COc1ccccc1C(=O)Nc1ccccc1C(=O)N1CCCC1 5.88%, Cc1cccc(S(=O)(=O)c2c(N)n(Cc3ccco3)c3nc4ccccc4nc23)c1 20.6%, CC(C)c1ccccc1NC(=O)CNCCc1ccc(C(F)(F)F)cc1 4.1%, O=[N+]([O-])c1cc2c(cc1/C=N/NS(=O)(=O)c1ccc(Br)cc1)OCO2 3.45%, CCCN1C(=O)/C(=C/c2ccco2)SC1=Nc1ccc(OC)cc1 8.83%, Cc1cc(C(=O)Nc2sc3c(c2C#N)CCCC3)no1 8.77%, COc1cccc(Cn2cnc3c(NS(=O)(=O)c4ccc(Cl)cc4)c(C)c(C)cc32)c1 7.11%, CCN(CC)S(=O)(=O)c1cccc(-c2n[nH]c(=S)n2/N=C/c2ccc(OC)cc2)c1 13.1%, C/C(=N\NC(=O)CCc1ccccc1)C1C(=O)c2ccccc2C1=O 0.57%, C[C@H](NC(=O)c1nc[nH]c1C(=O)N[C@@H](Cc1ccccc1)C(=O)OC(C)(C)C)c1ccccc1 -12.4%, CN(C)c1ccc(NC(=O)Cn2c(=O)n(Cc3ccccc3)c(=O)c3ccccc32)cc1 10.9%, O=C(COC(=O)c1cccs1)NC1CCCCC1 4.47%, Cc1cnc(NC(=O)CSc2nnc(-c3ccncc3)n2C2CCCCC2)s1 4.18%, CC(=O)NC(=S)NNC(=O)COc1ccc([N+](=O)[O-])cc1 -19.9%, C=C(Br)Cn1c(CCC)nc2ccccc21 -1.16%, O=C(CCc1ccc(O)cc1)NNC(=S)NCCc1ccccc1 -1.96%, CCn1c(O)c(N=NC(=O)C(O)c2ccccc2)c2ccccc21 (stereo unspecified) 5.57%, O=c1c2ccccc2nnn1Cc1ccccc1Cl -2.79%, CC(=O)N1CCN(c2ccc(NC(=O)C(C)Oc3ccc(Cl)cc3Cl)cc2)CC1 (stereo unspecified) 4.51%, COc1ccccc1N=Cc1nc(-c2ccccc2)oc1OC(C)=O 19.1%, Cc1cc2oc(=O)cc(CN3CCC(C)CC3)c2cc1Cl 0.59%, COc1ccc(S(=O)(=O)N2CCC(C(=O)NCc3ccccn3)CC2)cc1OC 2.6%, Cc1c(N2C(=O)/C(=C/c3ccccc3)SC2=S)c(=O)n(-c2ccccc2)n1C 13.6%, O=C(N/N=C/c1ccccc1C(=O)O)c1ccccc1Br -4.66%, NC(=O)Cn1nc([N+](=O)[O-])nc1Oc1ccccc1C(=O)N1CCOCC1 3.73%, Cc1ccc(OCC(=O)Nc2ccc(N3CCN(C(=O)c4ccc(C)cc4)CC3)cc2)cc1 -2.61%, O=C(CN1CCCN(S(=O)(=O)c2ccc(F)cc2)CC1)Nc1ccccc1Br 7.31%, CSc1nnc(-c2cc(-c3ccc(C)cc3)nc3ccccc23)o1 -2.26%

inhibition, active:
CC(=O)Cc1nsc(NC(=O)c2ccc(COc3ccccc3)o2)n1 26.3%, O=C(CSc1nccn1-c1cccc(Cl)c1)Nc1ccc2c(c1)OCCO2 24.5%, CCN1C(=S)SC(=O)C1=C1C=C(C)N(CCO)C(C)=C1 26.2%, COc1ccc(N2CCN(CC(=O)Nc3nnc(-c4ccccc4)s3)CC2)cc1 23.4%

Reference: PubChem BioAssay AID1445 (SRMLSC, 2008)
